Rows were chosen to be rich in hits. Some 2.3% of all compounds tested hit in one or more screens of this group.
HIF-2a block – blocks HIF-2a reporter activity; 0.72% of 360,000 active; 786-0 RCC cells HIF-2a reporter, luciferase luminescence, overnight; inhibition, % at 18.8 µM; AID 624352;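 active = inhibition of the luminescence signal of 40% or more relative to plate controls, in a single-dose primary screen at 18.75 µM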
LGR2 inh – blocks bursicon-induced cAMP signaling via Drosophila LGR2; HEK293 LGR2, CRE-luciferase, bursicon-stimulated, 4 h; inhibition, % at 9.99 µM; 0.35% of 380,000 active; AID 720647;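 active = drop in luminescence signal, shown as inhibition above about 50% in the replicate tests, limit read from the data, passing the limit was not always enough; inconclusive = probably only some replicates passing the limit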;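 note: agonist challenge used bursicon conditioned medium at about half maximal strength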
KKLEB tox – CF airway cell cytotoxicity counter-screen; KKLEB CF airway cells viability, ATPlite luminescence, overnight; active compounds read low; cells stimulated with P. aeruginosa culture filtrate; activity change (cytotoxicity), % at 5 µM; 0.36% of 360,000 active; AID 602141;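 active = corrected activity change at or below -50% at 5 µM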
hiPSC survival – hiPSC single-cell survival enhancement; survival enhancement, % at 20 µM; ATPlite luminescence; 100% = ROCK inhibitor wells, 0% = DMSO; 0.044% of 360,000 active; in the data active = survival enhancement above about 18%;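 note: cells exposed to compounds for 16 hours before the ATP read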
CF NFkB block – inhibitors of cystic fibrosis induced NF-kB. inhibition, % at 5 µM. 0.86% of 360,000 active. KKLEB NF-kB-GFP reporter, PAF-induced, GFP fluorescence overnight;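 active = at least 50% inhibition at 5 µM, scaled per plate between neutral and stimulator controls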;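 note: PAF is a Pseudomonas aeruginosa culture filtrate used as stimulus; plate controls were PAF-stimulated DMSO wells for no effect and unstimulated DMSO wells for full effect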
TWEAK-Fn14 inh – inhibitors of TWEAK-Fn14 interaction signaling | TWEAK-stimulated Fn14 reporter cells, luciferase luminescence, 8 h | 2% of 360,000 active | inhibition, % at 10 µM; in the data active = inhibition above about 50%
CF NFkB inh conf – CF NF-kB inhibition confirmation, single concentration; KKLEB CF airway cells, PAF-induced NF-kB-GFP fluorescence, overnight; inhibition, % at 5 µM; shares compounds with CF NFkB block; AID 602472; 64% of 1,300 active; in the data active = inhibition above about 40%;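 note: stimulus PAF is a Pseudomonas aeruginosa filtrate and not platelet activating factor; plate controls were DMSO wells with stimulus for no effect and unstimulated DMSO wells for full effect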
Mdm2 MdmX conf – confirmation of inhibitors of human Mdm2/MdmX interaction, set 2; 99% of 740 active; inhibition, % at 8 µM; shares compounds with HIF-2a block; AID 504601; SaOS-2 split-luciferase Mdm2/MdmX complementation, luminescence;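 active = mean inhibition of the luminescence signal across two replicates at or above 26 percent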
Target sequence (O15151 whole entry, looked up): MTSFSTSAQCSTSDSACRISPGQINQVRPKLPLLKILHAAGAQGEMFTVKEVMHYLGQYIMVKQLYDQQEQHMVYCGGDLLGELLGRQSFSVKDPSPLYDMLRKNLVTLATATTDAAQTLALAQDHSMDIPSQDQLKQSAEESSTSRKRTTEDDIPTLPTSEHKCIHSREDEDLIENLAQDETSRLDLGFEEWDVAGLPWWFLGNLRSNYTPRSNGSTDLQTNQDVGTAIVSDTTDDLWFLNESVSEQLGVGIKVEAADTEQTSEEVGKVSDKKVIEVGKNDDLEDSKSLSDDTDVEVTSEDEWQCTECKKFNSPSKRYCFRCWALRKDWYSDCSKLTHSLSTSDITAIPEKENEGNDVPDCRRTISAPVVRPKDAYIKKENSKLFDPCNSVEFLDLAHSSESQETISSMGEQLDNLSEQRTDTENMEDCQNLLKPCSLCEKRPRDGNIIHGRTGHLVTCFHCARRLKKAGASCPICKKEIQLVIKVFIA
Target sequence (Q00987 whole entry, looked up): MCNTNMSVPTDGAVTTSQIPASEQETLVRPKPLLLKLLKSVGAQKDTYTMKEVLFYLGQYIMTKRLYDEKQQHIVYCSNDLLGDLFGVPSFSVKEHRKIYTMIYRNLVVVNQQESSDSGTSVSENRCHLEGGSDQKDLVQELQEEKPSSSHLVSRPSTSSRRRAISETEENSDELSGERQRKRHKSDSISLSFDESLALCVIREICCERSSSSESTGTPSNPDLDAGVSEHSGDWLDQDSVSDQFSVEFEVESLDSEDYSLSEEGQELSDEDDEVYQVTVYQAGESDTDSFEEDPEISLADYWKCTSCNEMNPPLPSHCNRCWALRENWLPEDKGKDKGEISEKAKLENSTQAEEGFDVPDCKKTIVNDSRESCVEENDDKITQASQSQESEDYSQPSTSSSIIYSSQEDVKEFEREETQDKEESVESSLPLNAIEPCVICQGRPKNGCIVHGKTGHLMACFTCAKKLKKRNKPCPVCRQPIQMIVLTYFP
HIF-2a conf – confirmation of HIF-2a inhibitors | 56% of 1,800 active | shares compounds with HIF-2a block | 786-0 RCC cells, HIF-2a luciferase reporter luminescence, overnight | inhibition, % at 18.8 µM | AID 651580;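 active = mean inhibition across four replicates of at least 40 percent at the single tested concentration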
HIF-1a counter – inhibits HIF-1a reporter, a counter-screen for HIF-2a inhibitors; shares compounds with HIF-2a block; MiaPaCa-2 HIF-1a luciferase reporter, desferoxamine, overnight; inhibition, % at 18.8 µM; 72% of 1,800 active;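 active = mean inhibition of the reporter signal across four replicates at the single tested dose of 50% or more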
* = called active by the depositor; u = inconclusive; x = not tested or not shown.

SMILES	HIF-2a block	LGR2 inh	KKLEB tox	hiPSC survival	CF NFkB block	TWEAK-Fn14 inh	CF NFkB inh conf	HIF-2a conf	HIF-1a counter	others
O=C(Nc1ccc(N2CCCC2)c(Cl)c1)c1ccc([N+](=O)[O-])o1	84*	-38	-46	-1	70*	26	-26	50*	107*
CO[C@@H]1CN(C)C(=O)c2ccc(NS(=O)(=O)c3ccccc3Cl)cc2OC[C@H](C)NC[C@@H]1C	x	9	x	x	x	x	x	x	x
Cc1cccc(C(=O)N2CCC(c3nc(-c4ccc(S(=O)(=O)N5CCOCC5)cc4)no3)CC2)c1	6	x	-5	-1	5	2	x	x	x
COc1cc(/C=C/C(=O)c2ccc(O)cc2)ccc1OCC#N	51*	x	-17	-1	65*	71*	-5	-13	100*
CC(=O)c1cccc(-c2csc3ncnc(Sc4nnnn4C)c23)c1	49*	u	-5	-2	71*	75*	28	44*	99*
CN(C)CCCN(C(=O)CCS(=O)(=O)c1ccccc1)c1nc2cc3c(cc2s1)OCO3	62*	22	-11	0	96*	69*	104*	38	102*
COC(=O)C1=C(C(=O)OC)[C@@H]2N(Cc3ccccc3)c3ccccc3[C@@]23C[C@@H](C(=O)OC)N(C(=O)c2ccc(Br)cc2)C3=N1	2	x	-24	-1	69*	54*	78*	x	x	Mdm2 MdmX conf=98*
C=C1C(=O)OC2CC1C(O)CC(C)=CCCC(C)=CC(O)CC2C (stereo not drawn)	94*	x	-40	-2	81*	92*	97*	98*	107*
c1cc2c(cc1C1=NNC(=NC3CC3)SC1)OCCO2	86*	55*	-32	-5	-3	104*	x	94*	97*	Mdm2 MdmX conf=95*
CCCc1cc(-c2[nH]ncc2-c2ccc3c(c2)OCCCO3)c(O)cc1O	46*	x	-5	2	50*	48	68*	30	81*
C[C@@H]1CC=C[C@H]2[C@H]1C(=O)N(Cc1ccccc1)[C@H]2c1ccc(F)c(/C=C/c2ccccc2)c1	10	18	-17	-4	25	-4	x	x	x
C[C@@H]1CN([C@H](C)CO)C(=O)c2cccc(NC(=O)C3CC3)c2O[C@H]1CN(C)S(C)(=O)=O	x	4	x	x	x	x	x	x	x
Cn1nnnc1Sc1ncnc2scc(-c3ccccc3Cl)c12	65*	22	-24	-2	56*	51*	24	32	91*
Cc1noc(C)c1NC(=O)Nc1ccc2c(c1)C(=O)N([C@H](C)CO)C[C@@H](C)[C@@H](CN(C)Cc1ccc(Cl)c(Cl)c1)O2	x	-1	x	x	x	x	x	x	x
C[C@@H]1CN([C@@H](C)CO)C(=O)c2cc(NC(=O)NC3CCCCC3)ccc2O[C@@H]1CN(C)Cc1ccc(Oc2ccccc2)cc1	x	-1	x	x	x	x	x	x	x
CN(C)c1ccc(-c2c(-c3ccc4c(c3)OCO4)noc2-c2ccsc2)cn1	-140	x	0	3	-9	-52	x	x	x
CN=CC1=C(O)c2ccccc2C1=O	-13	x	1	-2	4	-5	x	x	x
Cc1nnnn1/C(=C\c1ccccc1)C(=O)OCC(=O)Nc1cccc(S(=O)(=O)N(C)C)c1	42*	29	-16	0	63*	72*	-51	79*	22
CS(=O)(=O)N1[C@H](C(=O)NC2CCC2)[C@@H](CO)[C@@H]2Cn3c(ccc(-c4ccccc4)c3=O)[C@@H]21	x	-1	x	x	x	x	x	x	x
O=C(c1nnsc1S(=O)c1ccc(Cl)cc1)N1CCOCC1 (stereo not drawn)	28	x	-6	2	84*	86*	105*	x	x	Mdm2 MdmX conf=102*
CCOC(=O)N1C(=O)[C@@](c2ccc(Cl)cc2)(C(C)C)N1C(=O)OCC	68*	u	-16	-4	70*	76*	35	58*	85*
COc1ccc(/C=N/Nc2ccc(C(=O)O)cc2)cc1OC	-146	-11	7	0	-6	44	x	x	x
CC(=O)c1cccc(N(C(=O)c2ccco2)C(C(=O)NC2CCCC2)c2cccs2)c1 (stereo not drawn)	12	5	3	-1	-4	12	x	x	x
COc1ccc2c3c([nH]c2c1)[C@H](CO)N(C(=O)Nc1ccc(F)cc1)CC31CCN(C(=O)Nc2ccc3c(c2)OCO3)CC1	x	22	x	x	x	x	x	x	x
CC(C)CNC(=O)c1coc(=O)c(Br)c1	70*	x	-12	3	74*	48	95*	-12	52*
SMILES	HIF-2a block	LGR2 inh	KKLEB tox	hiPSC survival	CF NFkB block	TWEAK-Fn14 inh	CF NFkB inh conf	HIF-2a conf	HIF-1a counter	others
C=C1C(=O)OC2CC1C(OC(C)=O)CC(C)=CCCC(C)=CCCC2(C)O (stereo not drawn)	92*	x	-44	2	94*	71*	32	92*	104*
O=C(O)c1ccc(OCc2ccc(C(=O)O)o2)cc1	-51	6	13	0	0	-10	x	x	x
O=S1(=O)CCC(NC(=S)SCCOc2ccccc2)C1 (stereo not drawn)	50*	35	3	-3	58*	70*	86*	48*	67*
C[C@@H]1CC=C[C@H]2[C@H]1C(=O)N(Cc1ccccc1)[C@H]2c1ccc2ccccc2c1Br	42*	20	-35	-4	74*	17	54*	23	72*
CC(C)NC(=O)N1C[C@H]2[C@@H](c3ccccc31)[C@H](CO)N2C(=O)NC(C)C	x	6	x	x	x	x	x	x	x
COc1ccc(-c2csc3ncnc(Sc4nnnn4C)c23)cc1	62*	u	-23	1	58*	56*	54*	62*	104*
c1cn2c(NC3CCCCC3)c(-c3ccc(SC4CCCCC4)cc3)nc2cn1	-98	-20	8	-2	4	1	x	x	x
O=C(C[C@H]1C[C@H]2c3cc(NS(=O)(=O)c4ccc(F)cc4)ccc3O[C@H]2[C@@H](CO)O1)NCc1ccc(Oc2ccccc2)cc1	x	3	x	x	x	x	x	x	x
COc1ccc2cc3c(N)nn(C(=O)c4ccc(F)cc4)c3nc2c1	-1	11	-4	0	63*	55*	72*	x	x	Mdm2 MdmX conf=91*
